rCAG binder: binders of r(CAG) RNA repeats, primary screen, biochemical, fluorescence; r(CAG) RNA repeat, TO-PRO-1 dye displacement fluorescence; inhibition, % at 3 µM; 370,000 compounds, 1.3% hits; AID 651821, 2012;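 active = inhibition above the plate cutoff, the mean of all test compounds on that plate plus 3 SD, cut at about 35% in these data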;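 note: 0% = DMSO alone and 100% = 100 µM mitoxantrone as full dye displacement; higher means more dye released from RNA so lower well fluorescence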
MPTP inh: mitochondrial permeability transition pore inhibitors, primary screen, biochemical, isolated mouse mitochondria, absorbance | 360,000 compounds, 1.4% hits | inhibition, % at 10 µM | Ca2+ swelling absorbance, 30 min;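 active = inhibition of 50% or more, scaled per plate between neutral and stimulator controls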;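 note: 0% = DMSO wells given calcium and 100% = 1 mM EGTA wells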
NR3A LBD binder: binders of NR3A ligand-binding domain, primary screen, biophysical, differential scanning fluorimetry, uHTS | Tm shift relative to glycine control, % at 25 µM | 340,000 compounds, 2.5% hits | NR3A LBD differential scanning fluorimetry, Tm shift; 0% = protein alone, 100% = glycine-bound protein | Glutamate receptor ionotropic, NMDA 3A (GRIN3A) ligand-binding domain;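 active = melting temperature shift of at least 10% of the positive control shift, at one fixed dose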
FAS-TE inh: FAS thioesterase domain inhibitors, primary screen, biochemical, fluorescence intensity, uHTS | Fatty acid synthase (Homo sapiens), P49327 | recombinant FAS-TE, OMFH fluorogenic substrate, fluorescence endpoint | inhibition, % at 15 µM | 360,000 compounds, 0.67% hits;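 active = compounds whose normalised, plate-corrected inhibition of enzyme fluorescence in the single-dose primary screen is 50% or more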;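 note: 0% = DMSO with enzyme and 100% = substrate without enzyme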
Target sequence (P49327 whole entry, looked up, the tested form may be a part): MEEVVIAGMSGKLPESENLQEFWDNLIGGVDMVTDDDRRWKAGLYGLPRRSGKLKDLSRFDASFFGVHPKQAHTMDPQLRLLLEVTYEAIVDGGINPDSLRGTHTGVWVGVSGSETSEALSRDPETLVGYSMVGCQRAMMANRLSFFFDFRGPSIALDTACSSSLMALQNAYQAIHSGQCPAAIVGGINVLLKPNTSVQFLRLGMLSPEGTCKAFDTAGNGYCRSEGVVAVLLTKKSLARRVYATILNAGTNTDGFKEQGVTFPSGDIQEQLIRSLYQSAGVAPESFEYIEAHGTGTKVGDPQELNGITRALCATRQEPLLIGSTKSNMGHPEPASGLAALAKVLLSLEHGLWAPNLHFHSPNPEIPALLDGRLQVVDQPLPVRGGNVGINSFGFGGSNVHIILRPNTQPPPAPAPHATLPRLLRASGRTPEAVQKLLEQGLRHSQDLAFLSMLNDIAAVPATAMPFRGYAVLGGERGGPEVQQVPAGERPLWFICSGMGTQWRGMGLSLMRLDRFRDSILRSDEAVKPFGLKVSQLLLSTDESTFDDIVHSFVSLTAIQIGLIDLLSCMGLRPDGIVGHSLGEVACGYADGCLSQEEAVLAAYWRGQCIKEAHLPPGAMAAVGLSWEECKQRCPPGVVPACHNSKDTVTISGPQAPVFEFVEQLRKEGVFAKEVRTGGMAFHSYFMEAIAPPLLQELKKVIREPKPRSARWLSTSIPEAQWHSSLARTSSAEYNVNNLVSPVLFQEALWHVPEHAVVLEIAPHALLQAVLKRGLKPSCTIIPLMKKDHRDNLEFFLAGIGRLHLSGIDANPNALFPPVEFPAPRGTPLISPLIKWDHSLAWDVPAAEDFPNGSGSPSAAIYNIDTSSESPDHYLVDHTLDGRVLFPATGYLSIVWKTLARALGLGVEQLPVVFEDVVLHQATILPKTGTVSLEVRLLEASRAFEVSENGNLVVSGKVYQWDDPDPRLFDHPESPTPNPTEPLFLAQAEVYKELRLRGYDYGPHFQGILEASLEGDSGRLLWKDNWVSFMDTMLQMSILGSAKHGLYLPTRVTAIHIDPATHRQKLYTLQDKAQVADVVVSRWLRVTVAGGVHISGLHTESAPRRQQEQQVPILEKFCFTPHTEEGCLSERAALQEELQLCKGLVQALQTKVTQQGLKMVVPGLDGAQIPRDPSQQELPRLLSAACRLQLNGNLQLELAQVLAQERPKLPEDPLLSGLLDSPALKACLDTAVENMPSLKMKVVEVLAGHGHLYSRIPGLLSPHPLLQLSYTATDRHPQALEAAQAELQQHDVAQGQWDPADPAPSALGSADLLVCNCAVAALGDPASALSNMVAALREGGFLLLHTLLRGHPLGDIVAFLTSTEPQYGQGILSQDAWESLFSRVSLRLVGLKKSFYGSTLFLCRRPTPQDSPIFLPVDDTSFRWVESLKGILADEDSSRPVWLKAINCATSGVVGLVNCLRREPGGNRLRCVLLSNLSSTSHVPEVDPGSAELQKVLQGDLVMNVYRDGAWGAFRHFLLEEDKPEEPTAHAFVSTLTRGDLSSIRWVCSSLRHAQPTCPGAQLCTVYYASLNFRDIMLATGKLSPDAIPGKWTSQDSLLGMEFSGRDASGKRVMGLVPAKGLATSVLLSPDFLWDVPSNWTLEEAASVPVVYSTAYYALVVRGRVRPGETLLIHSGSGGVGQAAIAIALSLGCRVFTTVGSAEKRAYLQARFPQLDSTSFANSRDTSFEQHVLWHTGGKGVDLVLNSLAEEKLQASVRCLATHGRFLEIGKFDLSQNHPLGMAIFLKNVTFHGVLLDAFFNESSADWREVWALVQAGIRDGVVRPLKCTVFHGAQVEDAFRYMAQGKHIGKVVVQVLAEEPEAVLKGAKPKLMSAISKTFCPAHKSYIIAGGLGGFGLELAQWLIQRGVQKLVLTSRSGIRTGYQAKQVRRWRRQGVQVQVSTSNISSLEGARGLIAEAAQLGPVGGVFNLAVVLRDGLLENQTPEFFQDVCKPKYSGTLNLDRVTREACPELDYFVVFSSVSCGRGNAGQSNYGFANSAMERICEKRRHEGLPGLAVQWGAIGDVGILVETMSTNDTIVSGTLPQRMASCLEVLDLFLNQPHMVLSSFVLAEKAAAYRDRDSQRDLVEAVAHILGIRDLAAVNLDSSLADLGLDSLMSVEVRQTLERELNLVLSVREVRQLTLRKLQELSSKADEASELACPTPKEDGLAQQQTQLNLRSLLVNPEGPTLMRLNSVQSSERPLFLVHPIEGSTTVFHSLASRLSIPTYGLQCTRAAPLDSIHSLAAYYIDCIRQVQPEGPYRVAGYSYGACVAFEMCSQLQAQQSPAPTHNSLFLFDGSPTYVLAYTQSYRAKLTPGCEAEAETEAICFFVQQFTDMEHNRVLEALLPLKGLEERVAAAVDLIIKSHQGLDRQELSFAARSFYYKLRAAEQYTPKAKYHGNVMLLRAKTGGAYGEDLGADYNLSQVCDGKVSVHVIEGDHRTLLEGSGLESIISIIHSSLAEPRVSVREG
Myeloid diff MLP: induction of myeloid progenitor differentiation, primary screen, cell-based, flow cytometry, MLPCN library; 360,000 compounds, 1% hits; calls only at 10 µM; AID 624256, 2012; ER-HoxA9 myeloid progenitors, lysozyme-GFP differentiation;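 active = normalized GFP-positive differentiation at or above the plate's own cutoff, the solvent-only control mean plus 3 SD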;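 note: cells exposed to compound for four days before flow analysis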
rCAG binder conf: small molecules binding CAG repeat RNA – biochemical, fluorescence, confirmation. inhibition, % at 3 µM. 4,300 compounds, 70% hits. shares compounds with rCAG binder. r(CAG) RNA repeat, TO-PRO-1 dye displacement fluorescence. AID 652065, 2013;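 active = inhibition above a per-plate cutoff, the mean inhibition of sample wells plus 3 SD, cut at about 35% in these data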;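 note: loss of TO-PRO-1 fluorescence as compound displaces dye from 1x1 AA loop RNA; 0% = DMSO only wells and 100% = 100 µM mitoxantrone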
dCAG dye counter: displacement of TO-PRO-1 from CAG DNA duplex, counter-screen for rCAG RNA repeat binder project, biochemical, fluorescence, TO-PRO-1 dye, d(CAG) DNA oligo. d(CAG) DNA oligo TO-PRO-1 dye displacement. inhibition, % at 3 µM. shares compounds with rCAG binder. 4,300 compounds, 94% hits;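 active = inhibition above its plate's cutoff, the mean test-well inhibition plus 3 SD, cut at about 4.8% in these data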;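 note: 0% = DNA dye mix with DMSO and 100% = 100 µM mitoxantrone; hits displace the dye from DNA and so lower well fluorescence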
dCAG dye DR: inhibitors of DNA CAG/GTC TO-PRO-1 complex, dose response, counter-screen for rCAG RNA repeat binder project, biochemical, fluorescence, TO-PRO-1 dye. shares compounds with rCAG binder. DNA CAG/GTC duplex TO-PRO-1 dye displacement fluorescence. IC50, µM. 250 compounds, 20% hits; in the data active = IC50 below about 10 µM
Starred values were filed as active, the others as inactive; i = inactive; . = not tested or not shown. An excerpt weighted towards active compounds, which were near 5.7% of everything screened.

SMILES | rCAG binder | MPTP inh | NR3A LBD binder | FAS-TE inh | Myeloid diff MLP | rCAG binder conf | dCAG dye counter | others
COC(=O)[C@]12C[C@H](CC(=O)NCCc3ccccc3OC)C(=O)N(Cc3ccc(Cl)cc3Cl)C1=C[C@H](COCc1ccccc1)O[C@@H]2C | 10.6 | . | . | . | . | . | .
O=C(CSc1nnnn1-c1cccc2ccccc12)NC(C(=O)O)(c1ccccc1)c1ccccc1 | 46.2* | 1.5 | -0.6 | 0.1 | i | 35.6* | 10.1*
CC1=Nc2ccccc2/C1=C/c1nc(-c2ccc(C)s2)oc1O | 46.2* | 4.4 | 20.1* | -12.7 | i | 41.9* | 21.5*
CCc1ccc([C@@H]2CC=C(C(=O)O)[C@H](c3ccc(C)cc3)N2S(=O)(=O)c2ccc(C)cc2)cc1 | 79.0* | -0.2 | -1.8 | 5.6 | i | 82.3* | 49.7*
O=[N+]([O-])c1ccc(Nc2ccc(F)cc2)nc1 | 1.6 | 18.1 | 7.5 | 0.1 | i | . | .
CCOc1ccc(NC(=O)C2C3CCC4C(CCC32)C4(Cl)Cl)cc1 (configuration not stated) | -2.0 | 0.5 | -0.8 | -4.4 | i | . | .
CCNC(=S)NNC(=O)c1cc(-c2cccc(OC)c2)nc2ccccc12 | 11.1 | 1.5 | -1.5 | -10.5 | i | . | .
CC1(C(=O)NS(=O)(=O)c2cccs2)CCN1C(=O)c1ccccc1CCc1ccccc1 (configuration not stated) | 43.8* | -0.4 | . | -4.2 | i | 34.2 | 7.0*
Cc1cn([C@H]2C[C@H](O)[C@@H](CCC(=O)NCC(c3ccccc3)c3ccccc3)O2)c(=O)[nH]c1=O | -0.3 | -1.3 | . | -6.9 | i | . | .
Cc1ccc(S(=O)(=O)N/N=C\c2ccc(Cl)c([N+](=O)[O-])c2)cc1 | 13.4 | 4.9 | 2.2 | 36.5 | i | . | .
CCOC(=O)[C@]12CCCCC/C=C\1N(Cc1ccc(OC)cc1)C(=O)[C@H]2CC(=O)NCC1CCCCC1 | 3.5 | . | . | . | . | . | .
O=C(O)/C(=C\c1ccc(F)cc1)c1ccc(-c2ccccc2)cc1 | 37.8* | 1.8 | 0.3 | -3.1 | i | 40.1* | 9.7*
C/C(=N\Nc1ccc(Cl)c(C(=O)O)c1)c1ccc(Br)s1 | 42.6* | 0.9 | -13.6 | 31.6 | i | 47.7* | 13.4*
Clc1cccc(-c2nc3ccc(Br)cn3c2Cc2ccccc2)c1 | 49.5* | 1.1 | . | 3.3 | i | 13.4 | 4.3
O=C(NC(=S)Nc1ccc(S(=O)(=O)Nc2nccs2)cc1)c1ccc(Br)o1 | 46.9* | -0.8 | -13.4 | -13.9 | i | 33.3 | 11.9*
Nc1ccc2c(c1)Cc1cc(N)c(Cl)cc1-2 | 6.5 | 0.4 | 8.6 | -1.9 | i | . | .
CN(C)S(=O)(=O)NCCNC(=O)c1cc(OCC(F)(F)F)ccc1OCC(F)(F)F | -10.4 | 1.3 | -4.3 | -5.1 | i | . | .
Cc1ccc(NC(=O)CN2C(=O)S/C(=C\c3cc(C)n(-c4cccc(C(=O)O)c4)c3C)C2=O)cc1 | 72.3* | -1.8 | -2.3 | 1.8 | i | 71.5* | 31.5* | dCAG dye DR=i
CCN1C(=O)[C@H]2[C@@H](c3ccc(-c4cccc(Cl)c4)c(OC)c3)N[C@@](CC(C)C)(C(=O)OC)[C@H]2C1=O | 4.2 | 2.0 | 4.2 | 44.4 | i | . | .
Cc1ccc(S(=O)(=O)N2[C@@H](c3ccc(Br)cc3)C(C(=O)O)=CC[C@H]2c2ccc3c(c2)OCO3)cc1 | 66.6* | 1.2 | 2.1 | -1.3 | i | 59.8* | 22.6*
Cc1ccc(NC(=O)CN2C(=O)S/C(=C/c3ccc(O)c([N+](=O)[O-])c3)C2=O)cc1C | 93.7* | 1.0 | 6.5 | 7.3 | i | 79.7* | 46.1*
COCc1[nH]nc2c1C(c1ccc3c(c1)OCO3)N(Cc1ccccc1)C2=O (configuration not stated) | 1.4 | . | . | . | . | . | .
CC(C)C(N)c1csc(NC(=O)Nc2cccc(C(F)(F)F)c2)n1 (configuration not stated) | 41.9* | 4.6 | . | -11.2 | i | 44.8* | 4.2 | dCAG dye DR=>29.9
N#Cc1c(-c2ccccc2)nc(SCC(=O)Nc2nnc(C(F)(F)F)s2)[nH]c1=O | 46.4* | -0.9 | 1.1 | -1.1 | i | 22.8 | 5.6*
COc1cc(NC(=O)Nc2nc(C(N)CCc3ccccc3)cs2)cc(OC)c1OC (configuration not stated) | 35.4* | 4.9 | . | -9.5 | i | 29.8 | 1.5
SMILES | rCAG binder | MPTP inh | NR3A LBD binder | FAS-TE inh | Myeloid diff MLP | rCAG binder conf | dCAG dye counter | others
CN1CCN(S(=O)(=O)c2ccc(N(C)Cc3c(F)cccc3Cl)nc2)CC1 | -3.7 | -0.4 | -0.2 | 19.3 | i | . | .
COc1cc(NC(=O)COc2ccccc2[N+](=O)[O-])ccc1NC(=O)c1ccco1 | -0.1 | 0.3 | -0.8 | 3.8 | i | . | .
O=C(NC(=S)Nc1ccc(S(=O)(=O)Nc2nccs2)cc1)c1ccccc1F | 41.7* | 0.3 | -6.8 | -4.2 | i | 41.4* | 12.9*
CCc1ccc([C@@H]2CC=C(C(=O)O)[C@H](c3ccccc3F)N2S(=O)(=O)c2ccc(C)cc2)cc1 | 68.8* | 1.9 | 1.0 | -8.7 | i | 72.8* | 34.7*
O=C(CSc1nc2ccccc2[nH]1)Nc1ccc(F)cc1 | 0.9 | -0.8 | -1.3 | 2.5 | i | . | .
CC(=O)c1c(O)c(C)c(O)c2c1OC1=Cc3c(c(C)nn3C)C(=O)C12C (configuration not stated) | 6.1 | 1.5 | . | 7.6 | i | . | .
O=C(c1ccccc1NS(=O)(=O)c1ccc(Cl)cc1)N1CCc2ccccc21 | 47.1* | 8.7 | -2.9 | 9.7 | i | 60.9* | 15.2*
O=C(Cn1c(-c2cncs2)nc2ccccc21)NC1CCCCC1 | 1.4 | . | . | . | . | . | .
CC1=C(C(=O)OC2CCC(C)CC2)C(c2ccc(O)c([N+](=O)[O-])c2)NC(=O)N1 (configuration not stated) | 4.3 | 0.2 | 0.5 | 7.8 | i | . | .
Cc1ccc(/C=C2\SC(=S)N(Cc3ccccc3)C2=O)o1 | 29.0 | 7.6 | -3.1 | 24.5 | i | . | .
N#Cc1c(-c2ccccc2)cc(-c2ccccc2)nc1SCC(=O)NCC(=O)O | 41.4* | 2.3 | 0.0 | -5.3 | i | 37.2* | 10.0*
O=C(O)c1cc(-c2cccc([N+](=O)[O-])c2)nc2ccccc12 | 2.6 | 1.9 | -0.2 | 3.5 | i | . | .
CCOc1cc(/C=C(\CC(=O)O)c2nc3ccccc3s2)ccc1OCC(=O)Nc1cccc(C(F)(F)F)c1 | 66.6* | -2.2 | -2.2 | 7.0 | i | 52.6* | 18.1*
O=C(Nc1ccc(F)cc1)OCCN1CCN(Cc2ccccc2)CCC1=O | -2.8 | 16.6 | 3.3 | -7.7 | i | . | .
COC(=O)C1CN(Cc2ccc(OC)cc2)CCS(=O)(=O)N1Cc1cn(CCOC(C)=O)nn1 (configuration not stated) | 1.7 | . | . | . | . | . | .
